Sampled rows, rich in hits. Any-hit rate of the full collection: about 3.3%.
GRIN3A LBD mod: binders of NR3A ligand-binding domain, primary screen, biophysical, differential scanning fluorimetry, uHTS. Glutamate receptor ionotropic, NMDA 3A (GRIN3A) ligand-binding domain. AID 1259313, 2017. Tm shift relative to glycine control, % at 25 µM. 2.5% of 340,000 active. NR3A LBD differential scanning fluorimetry, Tm shift; 0% = protein alone, 100% = glycine-bound protein;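 active = melting temperature shift of at least 10% of the positive control shift, at one fixed dose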
UBC13 inh: UBC13 polyubiquitin chain formation inhibitors, primary screen, biochemical, TR-FRET, uHTS; inhibition, % at 20 µM; Ubiquitin-conjugating enzyme E2 N (Homo sapiens), P61088; 0.47% of 330,000 active; in the data active = inhibition above about 45%, passing the limit was not always enough; inconclusive = no clear call, values can overlap the other calls
UBC9 SUMO inh: inhibitors of in vitro SUMOylation cascade, primary screen, biochemical, HTRF, uHTS | SUMO-conjugating enzyme UBC9 (Homo sapiens), P63279 | HTRF SUMOylation assay, SAE1/SAE2 + UBC9 | inhibition, % at 35 µM | 0.36% of 290,000 active; in the data active = inhibition above about 50%, passing the limit was not always enough; inconclusive = no clear call, values can overlap the other calls
Target sequence (P63279 whole entry, looked up): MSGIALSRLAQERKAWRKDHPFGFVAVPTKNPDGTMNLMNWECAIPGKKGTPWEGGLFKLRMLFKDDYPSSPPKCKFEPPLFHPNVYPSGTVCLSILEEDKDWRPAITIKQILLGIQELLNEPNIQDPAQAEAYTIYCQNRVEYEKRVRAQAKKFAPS
sPLA2-III inh: human group III sPLA2 inhibitors, primary screen, biochemical, QFRET, BODIPY PC-A2 liposome substrate; Group 3 secretory phospholipase A2 (Homo sapiens), Q9NZ20; AID 743126, 2013; inhibition, % at 12.2 µM; QFRET BODIPY PC-A2 liposome hydrolysis, fluorescence; 0.56% of 370,000 active;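 active = inhibition above mean plus 3 SD of compounds lying within the high and low control bounds, cut at about 19% in these data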
Target sequence (Q9NZ20 whole entry, looked up): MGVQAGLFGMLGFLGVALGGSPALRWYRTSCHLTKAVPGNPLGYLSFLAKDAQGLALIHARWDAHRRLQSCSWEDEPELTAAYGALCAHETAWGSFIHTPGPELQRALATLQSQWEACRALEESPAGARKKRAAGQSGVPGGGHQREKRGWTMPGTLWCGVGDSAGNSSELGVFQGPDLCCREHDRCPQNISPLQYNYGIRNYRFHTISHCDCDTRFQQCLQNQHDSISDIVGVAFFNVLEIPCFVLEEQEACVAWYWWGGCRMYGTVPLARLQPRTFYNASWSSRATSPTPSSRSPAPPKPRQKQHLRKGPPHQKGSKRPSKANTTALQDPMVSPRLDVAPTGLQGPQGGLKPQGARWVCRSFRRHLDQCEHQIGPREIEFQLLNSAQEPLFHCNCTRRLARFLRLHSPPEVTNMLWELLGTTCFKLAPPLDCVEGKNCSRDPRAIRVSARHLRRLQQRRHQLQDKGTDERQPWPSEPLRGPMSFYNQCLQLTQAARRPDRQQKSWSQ
Casp3 UBC13 ctr: CASP3 inhibitor validation, counterassay for project on UBE2N polyubiquitination blockers, biochemical, one dose | shares compounds with UBC13 inh | Recombinant caspase-3, Caspase-Glo 3/7 luminescence, 60 min | inhibition, % at 20 µM | 4% of 1,400 active;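 active = mean inhibition across replicates above about 26%, limit read from the data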
UBC13 conf: UBC13 polyubiquitination inhibitors, single-point retest, confirmation, biochemical, TR-FRET, single concentration | 68% of 1,400 active | AID 488859, 2010 | shares compounds with UBC13 inh | inhibition, % at 10 µM; in the data active = inhibition above about 45%; inconclusive = no clear call, values can overlap the other calls
Numbers stand for hits; i = inactive; ? = inconclusive; nt = not tested or not shown.

SMILES	GRIN3A LBD mod	UBC13 inh	UBC9 SUMO inh	sPLA2-III inh	Casp3 UBC13 ctr	UBC13 conf
O=C(NCCc1c[nH]c2ccccc12)OCc1cn(Cc2cc(F)ccc2F)nn1	nt	nt	nt	i	nt	nt
FC(F)(F)c1cc(CCN2CCNC[C@@H]2CC2CCCCC2)cc(C(F)(F)F)c1	i	87	nt	i	i	97
Cc1cc(NS(=O)(=O)c2ccc(NC(=O)CSc3nnc(-c4ccccn4)n3Cc3ccco3)cc2)nc(C)n1	nt	nt	nt	i	nt	nt
Cc1cc2nn(-c3cccc4ccccc34)nc2cc1N	i	i	i	i	nt	nt
COC(=O)C1=C(C)N(Cc2ccccc2)C(=NCc2cc(OC)c(OC)c(OC)c2)N[C@H]1c1ccc(Br)cc1	i	55	nt	nt	i	48
C=C[C@](C)(CC[C@@]1(C)C(C)CC(OC2OC(C)C(OC3OC(COC(C)=O)C(O)C(O)C3O)C(O)C2O)[C@@]2(C)C(C)=CCCC12)OC1OC(C)C(O[C@@H]2O[C@@H](C)C(O)C(O)[C@H]2O)C(O)C1O (stereo not given in full)	i	54	nt	nt	i	58
O=C(CN1CCN(Cc2ccccc2)CC1)N/N=C\c1c2ccccc2cc2ccccc12	nt	nt	nt	i	nt	nt
C[C@@H]1/C=C/CC(=O)N[C@H](c2ccccc2)[C@H](C)/C=C/CC(=O)N[C@@H]1c1ccccc1	nt	nt	nt	i	nt	nt
CCOc1ccc(-c2csc(N3CCC(C(N)=O)CC3)n2)cc1	nt	nt	nt	i	nt	nt
O=C1OCCN1C(=O)[C@H]1[C@H](c2ccc([N+](=O)[O-])cc2)C(c2ccccc2)=NN1c1ccccc1	i	nt	nt	i	nt	nt
COc1cccc([C@@H]2NC(=O)C/C=C/[C@H](C)[C@H](c3cccc(OC)c3)NC(=O)C/C=C/[C@@H]2C)c1	nt	nt	nt	i	nt	nt
COC(=O)[C@@]12CCCCC=C1N(CCc1ccc(Cl)cc1)C(=O)[C@H]2CC(=O)NCCC(C)C	nt	nt	nt	i	nt	nt
CCOC(=O)c1cc(-c2ccccc2)nc2ccc(C)cc12	i	53.9	i	i	i	i
COc1ccc(C(=O)Nc2ccncc2)cc1[N+](=O)[O-]	i	i	i	i	nt	nt
CC(C)C(Cl)=NOC(=O)Nc1ccc(F)cc1	i	nt	nt	i	nt	nt
CN(C)CCNC(=O)c1ccc2c(=O)n(Cc3ccc(Cl)cc3)c(=S)[nH]c2c1	i	i	i	i	nt	nt
Cc1ccccc1S(=O)(=O)N1CCC(c2nc3ccccc3o2)CC1	nt	nt	nt	i	nt	nt
CSCCC(NC(=O)COc1ccccc1)C(=O)N1CCCCC1 (stereo not given)	i	i	i	i	nt	nt
CCNC(=O)N(C)[C@H]1C[C@H]2c3[nH]c4c(-c5cccc(C)c5)cccc4c3CCN2C(=O)[C@H]1[C@H](C)O	nt	nt	nt	i	nt	nt
C[C@H](CO)N1C[C@H](C)[C@@H](CN(C)S(=O)(=O)c2ccccc2)Oc2c(NC(=O)Nc3ccc(C(F)(F)F)cc3)cccc2C1=O	i	52	nt	i	i	i
CC(C)CC(C(=O)NC(C)(C)C)N(CC1CCCO1)C(=O)c1snc(C(N)=O)c1N (stereo not given)	i	78	i	i	i	81
O=C(CSc1nnc(-c2ccccc2)n1Cc1ccco1)Nc1ccc(OCc2ccccc2)cc1	nt	nt	nt	i	nt	nt
O=C(N1CCC(n2nc(-c3ccccc3)oc2=O)CC1)C1(c2ccccc2)CCCC1	nt	nt	nt	i	nt	nt
COc1ccccc1OCCNC(=O)c1cccc(S(=O)(=O)N2CCN(Cc3ccccc3)CC2)c1	i	69.9	nt	i	i	55.6
COc1ccc(OCCCC(=O)Nc2ccc(S(=O)(=O)N3CCOCC3)cc2)cc1	11	58	nt	i	i	55
SMILES	GRIN3A LBD mod	UBC13 inh	UBC9 SUMO inh	sPLA2-III inh	Casp3 UBC13 ctr	UBC13 conf
Nc1c(C(=O)N2CCOCC2)cnn1Cc1ccccc1	nt	nt	nt	i	nt	nt
Cc1cc(C)cc(OCC(=O)NNC(=S)NC(=O)C2CC2)c1	i	83	i	i	i	104
O=S1(=O)C=CCN1Cc1cn(Cc2ccc(F)cc2)nn1	nt	nt	nt	i	nt	nt
CCCc1nnc(NC(=O)c2nc(S(=O)(=O)Cc3ccc(C)cc3)ncc2Cl)s1	i	59	i	i	i	54
CCOC(=O)c1cccc(NC(=O)CCNS(=O)(=O)c2cc(Br)cnc2N)c1	i	i	i	i	nt	nt
c1ccc(C[C@H]2CNCCN2CCCCC2CCCCC2)cc1	i	61	nt	i	i	68
Nc1ccc2c(c1)C(=O)C(=O)c1ccccc1-2	i	i	?	i	nt	nt
CCCCN(C)C(=O)CNc1nnnn1-c1ccccc1	nt	nt	nt	i	nt	nt
O=C(CSc1nnc(-c2ccco2)n1Cc1ccco1)c1ccc([N+](=O)[O-])cc1	nt	nt	nt	i	nt	nt
O=C(O)CCCCCn1c(SCC(=O)Nc2ccc(F)cc2)nc2ccsc2c1=O	i	i	i	i	nt	nt
CCCC(C(=O)NC(C)(C)C)N(CC1CCCO1)C(=O)c1snc(C(N)=O)c1N (stereo not given)	i	51	i	i	i	52
COC(=O)CSc1nnc(-c2cccs2)o1	nt	nt	nt	i	nt	nt
COc1ccc2cc3cc(C(=O)Nc4ccccc4N4CCN(C)CC4)oc3nc2c1	i	68.2	i	i	i	i
COc1cc(-c2cc(=O)c3c(O)c(OC)c(OC)cc3o2)cc(OC)c1O	i	49	i	i	i	i
C#CCOCCOCCOCCNc1nc(N2CCN(C(=O)CCCCCCCCCCNC(=O)[C@H]([C@@H](C)CC)n3cc(CCCCN=C(N)N)nn3)CC2)nc(N2CCN(C(=O)CCCCCCCCCCNC(=O)[C@@H]([C@H](C)O)n3cc(C)nn3)CC2)n1	i	123	nt	nt	i	125
COc1ccc2nc(SCc3nc(N)nc(Nc4ccccc4)n3)[nH]c2c1	i	46.5	i	i	i	i
Oc1ccc(CN2CCN(Cc3ccccc3)CC2)c2cccnc12	i	66	nt	i	i	103
CC(=O)Nc1ccc(NC(=O)c2nc(S(=O)(=O)Cc3cccc(C)c3)ncc2Cl)cc1	i	45	i	i	i	47
COC(=O)C1=C(C)N(Cc2ccccc2)C(=NCCc2c[nH]c3ccccc23)N[C@H]1c1cccc(F)c1	i	62	nt	i	i	64
CCOc1ccccc1NC(=O)C(OC(=O)c1ccc(O)cc1)c1ccccc1 (stereo not given)	26	78	i	i	i	89
C[C@H]1[C@@H](OC(=O)NCc2ccccc2)CC[C@@]23CCCN2C(=O)CCC[C@@H]13	nt	nt	nt	i	nt	nt
Oc1ccc(NC(=S)N=Nc2c(O)[nH]c3ccccc23)cc1	i	92	i	i	i	103
CC(=O)c1ccc(Sc2ccc(C(C)=O)cc2)cc1	i	45	i	i	i	i

Screening results from PubChem.
